Experimental findings from PubChem BioAssay are described below.

A number with no mark means an inactive call. Calls of active or inactive are those of the source. Rule as the data show it, unless noted: active = inhibition above about 25%; inactive = the rest.

The inhibition is the change of the read-out against control, counted positive when it falls.

The target in test [1] is Nuclear receptor coactivator 1 (Homo sapiens) (UniProt Q15788). The experiment in a line: SRC1 coactivator transcriptional activity inhibitors, confirmation, cell-based, luminescence, quadruplicate (AID 588820;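 active = mean inhibition above 46.68%, the untreated control wells mean plus 3 SD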;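 also: 0% = DMSO wells and 100% = gossypol 36 µM treated wells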). To be noted: HEK293 GAL4-SRC1 luciferase reporter, at 3.6 µM, hits give high values. (In general: Reporter assays use an easily measured gene product as a stand-in for the process of interest.)

Test [2] is described as follows: VP16 transactivation inhibitors, counter-screen for SRC1 inhibitor project, cell-based, luminescence, high throughput (AID 588824). The settings on record: cell-based VP16 transactivation luciferase luminescence; at 3.6 µM; hits give high values. A general note: The purpose of a counterscreen is to sort out artefacts and off-target activity.

Chain of Nuclear receptor coactivator 1 (Homo sapiens) (Q15788 whole entry, looked up, the tested form may be a part): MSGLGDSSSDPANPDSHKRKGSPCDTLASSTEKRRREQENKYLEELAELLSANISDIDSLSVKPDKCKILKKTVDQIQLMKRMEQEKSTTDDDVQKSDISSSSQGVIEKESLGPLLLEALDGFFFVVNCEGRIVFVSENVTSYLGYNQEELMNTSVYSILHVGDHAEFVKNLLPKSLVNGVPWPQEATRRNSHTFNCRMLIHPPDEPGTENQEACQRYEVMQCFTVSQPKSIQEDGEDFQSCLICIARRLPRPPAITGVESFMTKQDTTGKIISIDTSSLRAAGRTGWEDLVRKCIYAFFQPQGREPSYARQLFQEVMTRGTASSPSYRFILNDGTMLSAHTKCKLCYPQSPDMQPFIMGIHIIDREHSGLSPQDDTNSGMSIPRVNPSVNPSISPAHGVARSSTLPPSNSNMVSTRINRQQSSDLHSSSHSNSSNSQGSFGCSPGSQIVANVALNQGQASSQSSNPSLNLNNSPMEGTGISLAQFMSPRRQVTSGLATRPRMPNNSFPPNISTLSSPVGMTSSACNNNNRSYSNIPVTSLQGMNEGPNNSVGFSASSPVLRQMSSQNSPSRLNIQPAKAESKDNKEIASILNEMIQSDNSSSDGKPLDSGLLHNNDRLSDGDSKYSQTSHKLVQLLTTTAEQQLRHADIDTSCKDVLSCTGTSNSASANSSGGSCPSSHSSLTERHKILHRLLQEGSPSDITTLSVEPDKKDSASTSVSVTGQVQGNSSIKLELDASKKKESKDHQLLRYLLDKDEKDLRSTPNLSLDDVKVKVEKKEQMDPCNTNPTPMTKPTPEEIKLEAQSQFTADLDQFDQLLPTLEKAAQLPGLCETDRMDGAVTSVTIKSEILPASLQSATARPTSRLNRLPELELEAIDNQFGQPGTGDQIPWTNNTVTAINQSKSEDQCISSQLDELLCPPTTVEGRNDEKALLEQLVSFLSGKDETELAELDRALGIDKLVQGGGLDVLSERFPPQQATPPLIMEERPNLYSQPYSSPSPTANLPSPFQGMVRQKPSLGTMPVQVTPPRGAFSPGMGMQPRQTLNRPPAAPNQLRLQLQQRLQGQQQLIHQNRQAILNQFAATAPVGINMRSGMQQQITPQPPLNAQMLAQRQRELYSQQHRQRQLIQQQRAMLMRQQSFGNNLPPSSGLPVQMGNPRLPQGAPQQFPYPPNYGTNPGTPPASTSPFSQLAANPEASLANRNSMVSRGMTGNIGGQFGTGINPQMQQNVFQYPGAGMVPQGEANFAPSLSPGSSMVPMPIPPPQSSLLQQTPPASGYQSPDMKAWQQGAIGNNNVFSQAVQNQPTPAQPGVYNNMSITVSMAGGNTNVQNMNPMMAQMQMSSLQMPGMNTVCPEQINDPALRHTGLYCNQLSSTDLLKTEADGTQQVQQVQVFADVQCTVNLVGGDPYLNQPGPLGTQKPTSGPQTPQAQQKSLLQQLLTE

As for `CC1CCc2c(sc3ncnc(N4CCOCC4)c23)C1` (configuration not stated), the inhibition in test [1] is 40%; in test [2], 26.6% (active).
With `CCOC(=O)c1ccc(S(=O)(=O)N2CCN(C(C)=O)CC2)cc1`, the inhibition in test [1] was -14.4%; in test [2], -6.09%.
Consider `Cc1cc(C)c(OCCN2CCCC2)c(Cl)c1`, for which the inhibition in test [1] is -3.95%; in test [2], 2.73%.
With `Cn1c(/C=N/NC(=O)c2ccccc2Br)nc2ccccc21`, the inhibition in test [1] is 4.29%; in test [2], 15.7%.
On the same counts, the results for `COC(=O)c1ccc(C(=O)N2CCCC(Nc3ccc(F)c(F)c3)C2)cc1` (configuration not stated) are -59.6% and -10.7%.
In the same order, the values of `Cc1ccccc1-n1nc(C)c2c1N=C1C(Cl)=CC(Cl)=CN1C2c1ccc(C(=O)O)cc1` (configuration not stated) are -9.32% and -14.1%.
In the same order, the values of `O=C(NCc1ccccc1)C(c1ccccc1)N(Cc1cccs1)C(=O)c1cnccn1` (configuration not stated) are -71.6% and -20.6%.
In the case of `O=C1CCC/C1=c1\s/c(=C/c2cccnc2)c(=O)n1-c1ccccc1`, the inhibition in test [1] was 25.6%; in test [2] it was 17.8%.
For `CN1c2ccccc2C2(C)CCCC3=Cc4cccc([N+](=O)[O-])c4OC312` (configuration not stated), the inhibition in test [1] is -8.43%; in test [2] it was 11.1%.
As for `COc1ccc(C(=O)n2cc(C(=O)c3cc(C)ccc3O)cn2)cc1OC`, the inhibition in test [1] is -3.44%; in test [2], -0.92%.
On the same counts, the results for `CCOc1ccc(CCN2C(=S)N([C@@H](CC(C)C)CN3CCC[C@@H]3CN3C(=S)NC[C@@H]3CC(C)C)C[C@@H]2CC(C)C)cc1` are 3.98% and 5.15%.
As for `CC(C)(C)NC(=O)C1(C)CCC(=O)N1CCCn1ccnc1` (configuration not stated), the inhibition in test [1] is 22.2%; in test [2], 16.9%.
Consider `CC(C)Nc1ccc(Nc2ccnc3cc4ccccc4cc23)cc1`, for which the inhibition was 29.3% in test [1] and 38% (active) in test [2].
For the molecule `COc1ccc(Cl)cc1NC(=O)CN(C)C(=O)c1ccc(COc2ccccc2)cc1`, the inhibition was -31.4% in test [1] and -12.9% in test [2].
Consider `CCN1CCN(c2ccc(S(=O)(=O)N3CCCCC3)cc2NC(=O)c2cccc(Cl)c2)CC1`, for which the inhibition in test [1] was -2.97%; in test [2], -2.54%.
Regarding `O=C(COC(=O)c1c(Cl)cccc1Cl)Nc1cc(Cl)ccc1Oc1ccccc1`, the inhibition in test [1] is -14.1%; in test [2], 4.43%.
`CCN(Cc1ccncc1)C(=O)CC1C(=O)NCCN1Cc1ccc(F)c(F)c1` (configuration not stated): the inhibition was 30.1% in test [1] and 17% in test [2].
In the same order, the values of `O=C(N/N=C/c1coc2ccc(Cl)cc2c1=O)c1ccc(O)cc1` are 18.6% and 17.8%.
For `CCNC(=O)C1(C)CCN(C(=O)c2ccc(F)cc2Cl)C1` (configuration not stated), the figures for the inhibition in test [1] and in test [2] were 4.79% and 3.22%, respectively.
As for `Cc1ccc(C2C3=C(CC(C)(C)CC3=O)OC3=C2C(=O)CC(C)(C)C3)cc1`, the inhibition is 0% in test [1] and 3.31% in test [2].
On to `CC(=O)Nc1cccc(C(=O)Nc2ccc(S(=O)(=O)NC3=NCCCCC3)cc2)c1`, for which the inhibition is -23% in test [1] and -8.18% in test [2].
Take `CCOC(=O)c1c(NC(=O)c2c(-c3ccccc3)noc2C)sc(C)c1-c1ccccc1`: the inhibition is 39.9% in test [1] and 78.2% (active) in test [2].
As for `COc1ccc(-c2nc(N3CCOCC3)nc3n[nH]c(N)c23)cc1`, the inhibition was 5.53% in test [1] and 17.9% in test [2].
For the molecule `CC(C)N1C(=O)/C(=C\c2nc3ccccc3c(=O)n2-c2ccccc2)c2ccccc21`, the inhibition in test [1] was 7.4%; in test [2] it was 24.2%.
On the same counts, the results for `Cc1c(O)ccc(/C(Cc2ccc3ccccc3n2)=N\N)c1O` are -105% and -61.3%.
Regarding `Cc1ccc(S(=O)(=O)c2nc(-c3ccccc3Cl)oc2NCCCN2CCOCC2)cc1`, the inhibition was -13.7% in test [1] and -5.68% in test [2].
Take `COc1cc(OC)c(NS(=O)(=O)c2ccc(Cl)c(C(=O)OC(C)C(=O)N3CCCC3)c2)cc1Cl` (configuration not stated): the figures for the inhibition in test [1] and in test [2] were -10.2% and 10.7%, respectively.
Consider `COc1ccccc1OCCC(=O)OCC(=O)NC(C)c1ccccc1` (configuration not stated), for which the inhibition was -8.57% in test [1] and -18.5% in test [2].
Consider `O=C(COc1ccccc1-c1ccccc1)N/N=C/c1ccncc1`, for which the inhibition was -7.29% in test [1] and 13.6% in test [2].
Take `CC(=O)Nc1ccc(NC(=O)C2Cc3c(-c4ccco4)ccnc3O2)cc1` (configuration not stated): the inhibition is 3.04% in test [1] and 8.12% in test [2].
For the molecule `COc1ccc(S(=O)(=O)N(C)C[C@H]2Oc3c(NC(=O)Nc4c(C)noc4C)cccc3C(=O)N([C@H](C)CO)C[C@@H]2C)cc1`, the inhibition was 6.86% in test [1] and 9.48% in test [2].
